WRN helicase inh-1: qHTS for Inhibitors of WRN Helicase; WRN helicase unwinding, fluorescent forked duplex, kinetic; Potency, µM (titrated, usually from 114 µM), for inactives: at the top dose activity change, negative = inhibition, actives largely listed as inhibitors; 360,000 tested, 0.46% active; further: on the % scale 0 is the no-effect control and ±100 the full control effect; nearly all actives have a fitted effect of over 55% in size
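Fluorescence dequenching readout, ex 525 nm/em 598 nm, kinetic mode: forked duplex DNA (100 nM final) with adjacent fluorophore and quencher unwound by WRN (20 nM final) with 2 mM ATP. Compound preincubation 15 min, room temperature.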
POLB inh: qHTS Assay for Inhibitors of DNA Polymerase Beta; P06746; Pol beta primer extension/strand displacement, fluorescence kinetic; Potency, µM (top dose mostly 114 µM), for the others: at the highest dose activity change, negative = inhibition, actives largely listed as inhibitors; 340,000 tested, 1.3% active; AID 485314, 2010; further: on the % scale 0 is the no-effect control and ±100 the full control effect
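Human Pol beta at 10 nM; strand-displacement substrate 50 nM final. Compound exposure 15 min at room temperature before start, reaction 10 min at room temperature.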
Pol eta inh-1: qHTS for Inhibitors of Polymerase Eta; recombinant Pol eta, fluorescent DNA replication assay; DNA polymerase eta (Homo sapiens), Q9Y253; 390,000 tested, 1.2% active; Potency, µM (series often up to 114 µM), inactives show top-dose activity change, negative = inhibition, actives largely listed as inhibitors; further: on the % scale 0 is the no-effect control and ±100 the full control effect
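Fluorescent replication assay: 50 nM final substrate added after a 15 min room-temperature compound preincubation with 10 nM enzyme. Signal taken at 0 min and again at 10 min.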
Pol kappa inh-1: qHTS for Inhibitors of Polymerase Kappa | DNA polymerase kappa (Homo sapiens), Q9UBT6 | purified Pol kappa, fluorescent DNA synthesis assay, 10 min | Potency, µM (top dose mostly 107 µM), for inactives: top-dose activity, negative = inhibition, hits mostly inhibitors | 400,000 tested, 0.53% active | AID 588579, 2011; further: on the % scale 0 is the no-effect control and ±100 the full control effect
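Kinetic fluorescence screen: compound preincubated 15 min RT with 10 nM enzyme; 50 nM substrate (final) initiates; reads at 0/10 min.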
FEN1 inh-1: qHTS Assay for the Inhibitors of Human Flap endonuclease 1 (FEN1) | Recombinant FEN1 flap cleavage, fluorescence, 15 min | Potency, µM (top dose mostly 114 µM), inactives show at the highest dose activity change, negative = inhibition, most hits filed as inhibitors | 390,000 tested, 0.35% active; further: on the % scale 0 is the no-effect control and ±100 the full control effect; nearly all actives have a fitted effect of over 65% in size
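In this screen, 50 nM flap DNA substrate was added to 10 nM FEN1 pretreated with compound for 15 min at room temperature; cleavage was followed with reads at 0 and 15 min, and Hill fitting gave concentration–response parameters.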
Pol iota inh: qHTS for Inhibitors of Polymerase Iota; Potency, µM (top dose mostly 115 µM), inactives show at the top dose activity, negative = inhibition, most hits filed as inhibitors; Pol iota fluorescent replication assay, 10 min; 390,000 tested, 1% active
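Pol iota at 10 nM preincubated 15 min with compounds at room temperature; reaction started with fluorescent substrate, 50 nM final. Fluorescence read kinetically at 0 and 10 min; buffer-only wells as negative control.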
PGK validate: qHTS for inhibitors of Phosphogylcerate Kinase: Hit Validation Screen; Potency, µM (top dose mostly 57.5 µM), for inactives: at the highest dose activity change, negative = inhibition, actives largely listed as inhibitors; shares compounds with Pol kappa inh-1; TbPGK coupled GAPDH assay, Kinase-Glo luminescence; 500 tested, 79% active; further: on the % scale 0 is the no-effect control and ±100 the full control effect; nearly all actives have a fitted effect of over 65% in size
POLI cherry-pick: qHTS for Inhibitors of Polymerase Iota: Confirmatory Assay for Cherry-picked Compounds | shares compounds with Pol kappa inh-1 | Pol iota primer extension, TAMRA/BHQ fluorescence | Potency, µM, actives largely listed as inhibitors | 1,500 tested, 77% active
Pol kappa inh-2: qHTS for Inhibitors of Polymerase Kappa: Confirmatory Assay for Cherry-picked Compounds | 920 tested, 76% active | shares compounds with Pol eta inh-1 | Potency, µM, hits mostly inhibitors | AID 720501, 2013 | purified Pol-kappa, fluorescent strand-displacement substrate
Pol eta inh-2: qHTS for Inhibitors of Polymerase Eta: Confirmatory Assay for Cherry-picked Compounds; shares compounds with Pol eta inh-1; 2,600 tested, 64% active; Pol eta primer extension, TAMRA/BHQ fluorescence, 10 min; Potency, µM, actives largely listed as inhibitors
FEN1 inh-2: qHTS Assay for the Inhibitors of FEN1: Confirmatory Assay for Cherry-picked Compounds; shares compounds with FEN1 inh-1; Potency, µM, hits mostly inhibitors; 880 tested, 79% active; FEN1 flap cleavage, TAMRA/BHQ2 fluorogenic DNA substrate; further: nearly all actives have a fitted effect of over 60% in size
WRN helicase inh-2: qHTS for Inhibitors of WRN Helicase: Confirmatory Assay for Cherry-picked Compounds; AID 720497, 2013; shares compounds with WRN helicase inh-1; 610 tested, 63% active; Potency, µM (top dose mostly 57.1 µM), inactives show at the highest dose activity, negative = inhibition, hits mostly inhibitors; WRN helicase DNA unwinding, fluorescence kinetic; further: nearly all actives have a fitted effect of over 65% in size
TO DNA binding: qHTS for Inhibitors of WRN Helicase: Thiazole Orange DNA Binding Counterscreen; shares compounds with WRN helicase inh-1; thiazole orange DNA binding displacement, fluorescence; Potency, µM (series often up to 57.1 µM), for the others: top-dose activity change, negative = inhibition, most hits filed as inhibitors; 610 tested, 10% active;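 further: drop in dye fluorescence marks compound binding to DNA; on the % scale 0 is the no-effect control and ±100 the full control effect; nearly all actives have a fitted effect of over 60% in size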
BLM helicase inh: qHTS for Inhibitors of WRN Helicase: BLM Helicase Counterscreen for WRN Inhibitors; shares compounds with WRN helicase inh-1; Recombinant BLM helicase DNA unwinding, red fluorescence; Potency, µM (top dose mostly 57.1 µM), inactives show at the highest dose activity change, negative = inhibition, most hits filed as inhibitors; 610 tested, 60% active; further: nearly all actives have a fitted effect of over 60% in size
Numbers without * were called inactive; i = inactive; ? = inconclusive; / = no result shown; [ ] = another dose, or the depositor's remark. Rows were chosen to be rich in hits. Some 2.4% of all compounds tested hit in one or more screens of this group. The call rests on the fitted dose curve; in most records, active means well fitted curve in the direction sought with a large enough effect; inconclusive means small, poorly fitted or top-dose-only effect, or another doubt; inactive means no such curve, though single readings can be large; an effect the other way counts as inactive or inconclusive. Potency means the concentration at half of the fitted maximal effect.

SMILES	WRN helicase inh-1	POLB inh	Pol eta inh-1	Pol kappa inh-1	FEN1 inh-1	Pol iota inh	POLI cherry-pick	Pol kappa inh-2	Pol eta inh-2	WRN helicase inh-2	TO DNA binding	BLM helicase inh	others
O=C(Nc1cccc(Cl)c1)OCCOC(=O)Nc1cccc(Cl)c1	-13%	/	-19%	3%	-29%	-29%	/	/	/	/	/	/
O=C1NC(=Nc2ccc(Cl)cc2)/C(=C/c2ccco2)S1	-7%[11.6 µM]	8.9µM*	56µM*	?	-4%	28µM*	?	/	/	/	/	/
CCNc1ccc2noc3c2c1C(=O)c1ccccc1-3	4.2µM*	20µM*	?	25µM*	50µM*	28µM*	75*	67*	76*	3µM*	i	7.6µM*	FEN1 inh-2=85*
COc1ccccc1CNC(=O)COC(=O)c1cc(-c2ccco2)nc2ccccc12	35µM*	5µM*	14µM*	22µM*	50µM*	7.1µM*	21*	15*	24*	19µM*	?	17µM*
CC(=O)Cc1cc(O)c2ccccc2c1OC(=O)c1ccc(Br)cc1	-4%	1%	-13%	3%	0%	18%	/	/	/	/	/	/
N#C/C(=C\c1ccc(-c2ccc(C(=O)O)cc2)o1)C(=O)Nc1ccccc1C(=O)O	/	?	11µM*	32µM*	?	?	67*	5.3*	30*	?	11µM*	19µM*
COc1ccccc1Nc1ccc2c(O)cc(S(=O)(=O)O)cc2c1	-113%	/	2.2µM*	0.89µM*	22µM*	1.1µM*	19*	3*	15*	6.1µM*	?	5.4µM*	PGK validate=8.2µM*;FEN1 inh-2=67*
O=C(O)CSc1cc(NS(=O)(=O)c2ccc(Cl)cc2)c2ccccc2c1O	13µM*	79µM*	20µM*	-18%	35µM*	3.2µM*	84*	67*	76*	?	-12%	?	FEN1 inh-2=76*
C=CC(=O)N1C/C(=C/c2ccc(F)cc2)C(=O)/C(=C\c2ccc(F)cc2)C1	40µM*	/	10µM*	79µM*	-18%	11µM*	60*	/	76*	/	/	/	PGK validate=5.8µM*
O=C(N/N=C/c1cn(Cc2cccc(F)c2)c2ccccc12)c1cc(O)cc(O)c1	20µM*	1.4µM*	1.6µM*	7.1µM*	22µM*	?	8.4*	/	8.5*	5.4µM*	24µM*	2.2µM*	PGK validate=2.1µM*;FEN1 inh-2=60*
Cc1ccc(S(=O)(=O)N2CC3(O)CN(C(=O)OC(C)C)N(C(=O)OC(C)C)CC3(OC(=O)NCc3ccccc3)C2)cc1 (centres undefined)	-4%	/	?	/	/	/	/	/	/	/	/	/
C=CSc1sc(Cl)c(N(C)C)c1[N+](=O)[O-]	-1%	11%	-2%	-9%	-2%	23%	/	/	/	/	/	/
CN1C(=O)S/C(=C\c2ccccc2OCc2ccc(C(=O)O)cc2)C1=O	-12%	-1%	?	-7%	7%	19%	/	/	/	/	/	/
COc1ccc(-c2nc3scc(CCNC(=O)c4cccc(Br)c4)n3n2)cc1	/	-9%	-20%	-11%	3%	4%	/	/	/	/	/	/
O=C(N/N=C/c1ccc(-c2ccc(S(=O)(=O)Nc3ncccn3)cc2)o1)c1cc2ccccc2cc1O	8.9µM*	13µM*	0.89µM*	4.5µM*	16µM*	1.3µM*	17*	3.8*	4.8*	6.8µM*	?	15µM*	PGK validate=?
CSCCC(NC(=O)c1ccccc1Cl)C(=O)NC1CCN(Cc2ccccc2)CC1 (centres undefined)	-31%	21%	-10%	-1%	-6%	11%	/	/	/	/	/	/
COc1ccc(Sc2ccc(/C=C3\C(=O)NN(c4ccccc4)C3=O)o2)cc1	?	45µM*	25µM*	?	-18%	18µM*	/	/	?	22µM*	-18%	22µM*
Nc1nonc1C(=O)NCCNCc1cc(Br)ccc1OCc1ccc(F)cc1	-9%	27%	-1%	-8%	-12%	-4%	/	/	/	/	/	/
O=C(O)c1cc(NS(=O)(=O)c2ccc(N3CCOCC3)c([N+](=O)[O-])c2)cc(C(=O)O)c1	-18%	-2%	4%	-7%	-1%	7%	/	/	/	/	/	/
COc1ccc(C(=O)c2cn(CC(=O)Nc3ccc4c(c3)OCCO4)c3ccc(OC)cc3c2=O)cc1	/	8.9µM*	?	?	40µM*	14µM*	7.5*	6*	?	12µM*	7.6µM*	7.6µM*

Screens deposited in PubChem by National Center for Advancing Translational Sciences (NCATS).
